Test results published in PubChem BioAssay AID1159580 (chemical genetic matrix, 2015).
Values joined by “and” are separate entries in the source; they are usually repeats but may differ in a detail not shown here. Equal entries are not always repeated. About 2,000 (36%) of roughly 5,500 compounds were called active. Not shown: some 18% with an inconclusive outcome. Rule as the data show it: active = normalized growth mostly below about 0.91 (no sharp cut-off); inconclusive = no clear call, values can overlap the other calls; inactive = mostly above about 0.92. Some of the results follow.

Test: chemical genetic growth profiling, strain panel (AID 1159580);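 also: tested at 20 µM; growth read once vehicle control cultures reached saturation at 30 °C; 1 = growth at the plate median or of vehicle wells; lower values mean less growth of the strain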
Settings: S. cerevisiae deletion strains, growth OD

Measured: normalized growth

COC(=O)C(O)c1ccccc1 (stereo unspecified)
inactive: locus YAL021C, strain ccr4, hits give low values 1.02 | locus YAL026C, strain drs2, hits give low values 1.01 | locus YAL030W, strain snc1, hits give low values 0.984 | locus YBL061C, strain skt5, hits give low values 0.996 | locus YBR009C, strain hhf1, hits give low values 1.01 | locus YBR021W, strain FUR4, hits give low values 1.06 | locus YBR023C, strain chs3, hits give low values 1.01 | locus YBR171W, strain sec66, hits give low values 0.99 | locus YBR229C, strain ROT2, hits give low values 0.999 | locus YBR231C, strain swc5, hits give low values 0.961 | locus YBR279W, strain paf1, hits give low values 0.999 | locus YCL011C, strain gbp2, hits give low values 1.02 | locus YCL016C, strain dcc1, hits give low values 1.02 | locus YCL029C, strain bik1, hits give low values 0.982 | locus YCL069W, strain vba3, hits give low values 1 | locus YCR088W, strain abp1, hits give low values 0.99 | locus YDL005C, strain med2, hits give low values 0.984 | locus YDL035C, strain GPR1, hits give low values 1.05 | locus YDL040C, strain nat1, hits give low values 0.991 | locus YDL074C, strain BRE1, hits give low values 1.05 | locus YDL101C, strain DUN1, hits give low values 0.977 | locus YDL134C, strain PPH21, hits give low values 0.964 | locus YDL185W, strain tfp1, hits give low values 0.949 | locus YDL192W, strain arf1, hits give low values 1.01 | locus YDR001C, strain nth1, hits give low values 0.99 | locus YDR069C, strain doa4, hits give low values 0.996 | locus YDR101C, strain arx1, hits give low values 1.05 | locus YDR137W, strain rgp1, hits give low values 1.01 | locus YDR159W, strain sac3, hits give low values 0.973 | locus YDR162C, strain NBP2, hits give low values 0.975 | locus YDR195W, strain ref2 0.909 | locus YDR297W, strain sur2, hits give low values 0.992 | locus YDR318W, strain mcm21, hits give low values 0.985 | locus YDR334W, strain swr1, hits give low values 0.98 | locus YDR335W, strain msn5, hits give low values 1.01 | locus YDR388W, hits give low values 0.973 | locus YDR392W, strain spt3, hits give low values 1.02 | locus YDR502C, strain sam2, hits give low values 0.969 | locus YEL003W, strain gim4, hits give low values 0.99 | locus YEL037C, strain rad23, hits give low values 0.992 | locus YEL061C, strain CIN8 (second series), hits give low values 0.983 | locus YEL061C, strain CIN8, hits give low values 0.991 | locus YER015W, strain faa2, hits give low values 1.01 | locus YER016W, strain bim1, hits give low values 0.993 | locus YER110C, hits give low values 0.984 | locus YER111C, strain swi4, hits give low values 0.981 | locus YER155C, strain BEM2 (second series), hits give low values 0.978 | locus YER155C, strain BEM2, hits give low values 0.988 | locus YER167W, strain BCK2, hits give low values 1.01 | locus YFR010W, strain ubp6, hits give low values 0.974 | locus YGL078C, strain dbp3, hits give low values 0.974 | locus YGL086W, strain mad1, hits give low values 0.996 | locus YGL167C, strain pmr1, hits give low values 0.995 | locus YGL173C, strain kem1, hits give low values 0.981 | locus YGL227W, strain vid30, hits give low values 1 | locus YGL240W, strain doc1, hits give low values 0.99 | locus YGL248W, strain PDE1, hits give low values 0.983 | locus YGL253W, strain hxk2, hits give low values 0.983 | locus YGR078C, strain PAC10, hits give low values 0.974 | locus YGR135W, strain pre9, hits give low values 0.941 | locus YGR229C, strain SMI1, hits give low values 0.961 | locus YGR252W, strain gcn5, hits give low values 1.02 | locus YHR013C, strain ard1, hits give low values 1 | locus YHR027C, strain rpn1, hits give low values 0.986 | locus YHR030C, strain SLT2, hits give low values 1.02 | locus YHR079C, strain IRE1 (second series), hits give low values 0.971 | locus YHR079C, strain IRE1, hits give low values 0.996 | locus YHR094C, strain hxt1, hits give low values 0.983 | locus YHR129C, strain ARP1, hits give low values 0.993 | locus YHR142W, strain chs7, hits give low values 1.02 | locus YHR200W, strain rpn10, hits give low values 0.963 | locus YIL066C, strain RNR3, hits give low values 1.02 | locus YIL073C, strain SPO22, hits give low values 0.977 | locus YIL125W, strain kgd1, hits give low values 1 | locus YIR030C, strain dcg1, hits give low values 0.975 | locus YJL092W, strain hpr5, hits give low values 0.991 | locus YJL095W, strain BCK1 (second series), hits give low values 0.985 | locus YJL095W, strain BCK1, hits give low values 0.963 and 1.01 | locus YJL115W, strain asf1, hits give low values 0.981 | locus YJL129C, strain trk1, hits give low values 0.992 | locus YJL134W, strain LCB3, hits give low values 0.992 | locus YJL154C, strain vps35, hits give low values 0.986 | locus YJL164C, strain tpk1, hits give low values 1.03 | locus YJL166W, strain qcr8, hits give low values 1.04 | locus YJL168C, strain set2, hits give low values 0.976 | locus YJL187C, strain SWE1 (second series), hits give low values 0.98 | locus YJL187C, strain SWE1, hits give low values 0.997 | locus YJR043C, strain POL32, hits give low values 1.09 | locus YJR066W, strain TOR1, hits give low values 0.939 | locus YKL009W, strain mrt4, hits give low values 1.05 | locus YKL068W, hits give low values 0.982 | locus YKL085W, strain MDH1 (second series), hits give low values 0.976 | locus YKL085W, strain MDH1, hits give low values 0.976 | locus YKL160W, strain elf1, hits give low values 1.04 | locus YKL190W, strain CNB1, hits give low values 0.975 | locus YKR001C, strain vps1, hits give low values 1.02 | locus YKR026C, strain gcn3, hits give low values 0.981 | locus YKR091W, strain srl3, hits give low values 0.993 | locus YLL001W, strain dnm1, hits give low values 0.985 | locus YLL026W, hits give low values 0.991 | locus YLL041C, strain sdh2, hits give low values 1.02 | locus YLR027C, strain aat2, hits give low values 1.02 | locus YLR039C, strain RIC1, hits give low values 1 | locus YLR058C, strain SHM2, hits give low values 1.01 | locus YLR102C, strain apc9, hits give low values 0.981 | locus YLR113W, strain HOG1, hits give low values 0.983 | locus YLR221C, strain rsa3, hits give low values 0.999 | locus YLR258W, strain gsy2, hits give low values 1.02 | locus YLR262C, strain YPT6 (second series), hits give low values 1.05 | locus YLR268W, strain sec22, hits give low values 1.03 | locus YLR320W, strain mms22, hits give low values 0.999 | locus YLR342W, strain FKS1, hits give low values 1 | locus YLR357W, strain rsc2, hits give low values 0.983 | locus YLR370C, strain arc18, hits give low values 0.994 | locus YLR371W, strain rom2, hits give low values 0.983 | locus YLR384C, strain iki3, hits give low values 0.98 | locus YLR418C, strain cdc73, hits give low values 0.953 | locus YML016C, strain PPZ1, hits give low values 0.977 | locus YML032C, strain rad52, hits give low values 1.01 | locus YML120C, strain ndi1, hits give low values 1.01 | locus YML124C, strain tub3, hits give low values 0.988 | locus YMR058W, strain fet3, hits give low values 1 | locus YMR078C, strain ctf18, hits give low values 0.974 | locus YMR125W, strain sto1, hits give low values 0.998 | locus YMR129W, hits give low values 0.995 | locus YMR205C, strain PFK2, hits give low values 1.02 | locus YMR223W, strain ubp8, hits give low values 0.975 | locus YMR231W, strain pep5, hits give low values 0.977 | locus YMR307W, strain GAS1, hits give low values 1.22 | locus YNL067W, strain RPL9B, hits give low values 0.965 | locus YNL071W, strain lat1, hits give low values 1.01 | locus YNL153C, strain GIM3, hits give low values 0.964 | locus YNL183C, strain NPR1, hits give low values 0.946 | locus YNL209W, strain ssb2, hits give low values 1.01 | locus YNL233W, strain BNI4, hits give low values 0.993 | locus YNL248C, strain rpa49, hits give low values 0.983 | locus YNL250W, strain rad50, hits give low values 0.943 | locus YNL271C, strain bni1, hits give low values 0.968 | locus YNL298W, strain CLA4, hits give low values 0.989 | locus YNL307C, strain MCK1, hits give low values 0.985 | locus YNL322C, strain KRE1 (second series), hits give low values 0.992 | locus YNR049C, strain mso1, hits give low values 0.993 | locus YNR052C, strain pop2, hits give low values 0.975 | locus YOL012C, strain htz1 0.732 | locus YOL147C, strain pex11, hits give low values 0.986 | locus YOR001W, strain rrp6, hits give low values 0.964 | locus YOR061W, strain CKA2, hits give low values 1.02 | locus YOR069W, strain VPS5, hits give low values 0.992 | locus YOR070C, strain gyp1, hits give low values 1.01 | locus YOR080W, strain dia2, hits give low values 0.98 | locus YOR083W, strain WHI5, hits give low values 1.05 | locus YOR106W, strain vam3, hits give low values 1.02 | locus YOR136W, strain idh2, hits give low values 0.989 | locus YOR144C, strain elg1, hits give low values 0.998 | locus YOR184W, strain ser1, hits give low values 1.09 | locus YOR231W, strain MKK1, hits give low values 1.01 | locus YOR265W, strain rbl2, hits give low values 0.998 | locus YOR270C, strain vph1, hits give low values 1.01 | locus YOR290C, strain snf2, hits give low values 1.06 | locus YOR316C, strain cot1, hits give low values 0.966 | locus YPL051W, strain arl3, hits give low values 0.979 | locus YPL078C, strain atp4, hits give low values 1.04 | locus YPL106C, strain sse1, hits give low values 0.997 | locus YPL240C, strain hsp82, hits give low values 0.993 | locus YPL241C, strain CIN2, hits give low values 0.986 | locus YPL256C, strain CLN2, hits give low values 0.978 | locus YPR119W, strain clb2, hits give low values 0.952 | locus YPR141C, strain kar3, hits give low values 0.961 | locus YPR163C, strain tif3, hits give low values 0.983 | locus YPR167C, strain met16, hits give low values 0.979 | strain wtn01, hits give low values 1.01
